Bioassay records from PubChem BioAssay.
Fam108B inh – counter-screen for RBBP9 inhibitors: inhibitors of mouse Fam108B. recombinant Fam108B, FP-Rh probe fluorescence polarization. inhibition, % at 9.51 µM. actives 0.33% (n = 300,000);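 active = inhibition above the screen mean inhibition plus 3 SD, computed separately per campaign, cut at about 18% in these data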;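 note: inhibitors lower polarization as less probe binds the enzyme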
pPAFAH inh – pPAFAH (human) enzyme inhibition | Q13093 | recombinant pPAFAH, FP-rhodamine probe fluorescence polarization | inhibition, % at 3.39 µM | actives 1.5% (n = 330,000);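 active = inhibition above the mean inhibition across the screen plus 3 SD, cut at about 25% in these data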;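 note: inhibitors block binding of the rhodamine activity-based probe so polarization drops; 0% = enzyme with DMSO and 100% = wells lacking pPAFAH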
PAFAH2 inh – inhibitors of human PAFAH2; Q99487; recombinant PAFAH2, FP-rhodamine activity probe, fluorescence polarization; inhibition, % at 3.39 µM; actives 0.99% (n = 340,000); AID 492956;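 active = inhibition above the mean over all tested compounds plus 3 SD, cut at about 30% in these data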;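 note: inhibitors block probe labeling of enzyme so polarization drops; 0% = enzyme with DMSO and 100% = wells lacking PAFAH2 protein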
PAFAH1B2 inh – PAFAH1B2 (human) inhibition. AID 492953. actives 1.2% (n = 340,000). recombinant PAFAH1B2, FP-rhodamine activity probe, fluorescence polarization. inhibition, % at 3.39 µM;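 active = inhibition above the mean of all tested compounds plus 3 SD, cut at about 24% in these data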;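 note: 0% = enzyme with DMSO and 100% = wells lacking PAFAH1B2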
PME-1 inh – PME-1 (human) inhibition | Q9Y570 | recombinant PME-1, FP-Rh probe fluorescence polarization | inhibition, % at 5.9 µM | actives 0.53% (n = 320,000) | AID 2130;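 active = inhibition above the campaign mean of all compounds plus 3 SD, cut at about 26% in these data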;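 note: competitive labeling of PME-1 active site by serine hydrolase directed probe; 0% = PME-1 with DMSO and 100% = wells lacking PME-1 enzyme; inhibitors block probe labeling so polarization falls and inhibition rises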
Target sequence (Q9Y570 whole entry, looked up): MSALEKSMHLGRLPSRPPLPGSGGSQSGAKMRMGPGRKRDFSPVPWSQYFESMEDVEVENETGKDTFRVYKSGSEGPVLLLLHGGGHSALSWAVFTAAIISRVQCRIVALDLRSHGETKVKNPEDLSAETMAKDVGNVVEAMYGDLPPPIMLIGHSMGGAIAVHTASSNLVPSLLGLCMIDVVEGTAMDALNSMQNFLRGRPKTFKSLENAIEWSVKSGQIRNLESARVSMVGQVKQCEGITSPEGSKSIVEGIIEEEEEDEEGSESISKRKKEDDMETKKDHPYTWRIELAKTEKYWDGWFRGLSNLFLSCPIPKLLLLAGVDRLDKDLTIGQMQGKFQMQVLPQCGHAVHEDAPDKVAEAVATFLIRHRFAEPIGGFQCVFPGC
PAFAH1B3 inh – PAFAH1B3 (human) inhibition; Q15102; recombinant PAFAH1B3, FP-rhodamine probe, fluorescence polarization; inhibition, % at 3.39 µM; actives 0.28% (n = 340,000); AID 492972;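 active = inhibition above the screen-wide average of all tested compounds plus 3 SD, cut at about 25% in these data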;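 note: 0% = enzyme with DMSO only and 100% = wells lacking PAFAH1B3 protein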
Target sequence (Q15102 whole entry, looked up): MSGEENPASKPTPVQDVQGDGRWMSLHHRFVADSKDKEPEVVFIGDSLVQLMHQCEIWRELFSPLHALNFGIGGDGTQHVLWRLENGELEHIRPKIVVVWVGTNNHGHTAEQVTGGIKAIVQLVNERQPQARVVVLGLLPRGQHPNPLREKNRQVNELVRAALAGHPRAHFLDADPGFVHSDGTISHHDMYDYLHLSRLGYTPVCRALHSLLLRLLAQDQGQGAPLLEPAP
PAFAH2 confirm – PAFAH2 (human) inhibition, confirmed | shares compounds with PAFAH2 inh | recombinant PAFAH2, FP-rhodamine activity probe, fluorescence polarization | inhibition, % at 3.39 µM | actives 65% (n = 2,300) | AID 493030;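 active = mean inhibition over three repeats above a set limit taken from the earlier primary screen, cut at about 30% in these data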;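 note: inhibitor blocks binding of rhodamine activity probe so polarization falls; 0% = enzyme with DMSO and 100% = wells lacking PAFAH2 protein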
* hit, by the source's call; nt = no result shown. Most compounds without a hit are left out; they make up all but 2.9% or so of the library.

SMILES	Fam108B inh	pPAFAH inh	PAFAH2 inh	PAFAH1B2 inh	PME-1 inh	PAFAH1B3 inh	PAFAH2 confirm
Cc1ccc(/C=C(\C#N)C(=O)NCC2CCCO2)o1 (stereo unspecified)	-1	-6	-4	-4	2	13	nt
Nc1ccccc1C(=O)/C=C/c1ccc2c(c1)OCO2	-1	2	2	-2	2	-1	nt
CC(=O)c1c(C)nn(CC(O)COc2ccc3ccccc3c2)c1C (stereo unspecified)	-1	6	1	2	0	3	nt
COc1ccc(/C=C/C(=O)OCC(=O)Nc2ccc3c(c2)OCO3)cc1	nt	8	70*	2	1	-2	69*
COc1cccc(CC(=O)OCC(=O)NC2(C#N)CCCCC2)c1	-1	14	32*	1	-2	4	14
CCCCn1c(N)c(N(CC(C)C)C(=O)CCNC(=O)c2ccc(Cl)cc2)c(=O)[nH]c1=O	3	5	-4	2	-3	7	nt
Cc1ccc(C(=O)OCC(=O)NCc2ccc(Cl)cc2Cl)o1	nt	4	56*	8	4	1	42*
C=CCN1C(=O)C(Cc2ccc(Br)cc2)S/C1=N\N=C\c1ccco1 (stereo unspecified)	0	-1	5	0	-5	6	nt
Cc1cc(NC(=O)COC(=O)C2CCN(S(=O)(=O)c3ccccc3)CC2)c([N+](=O)[O-])cc1C	2	15	4	3	13	3	nt
Cc1cccc(NC(=O)COC(=O)c2ccc3nc(C)c(C)nc3c2)c1	nt	-4	71*	1	nt	5	49*
COc1ccc2oc(C(=O)OCC(=O)NC3CCCCC3)c(C)c2c1	-4	14	64*	2	2	-5	57*
Cc1ccc(NC(=O)COC(=O)CC2CC3CCC2C3)cc1S(=O)(=O)N1CCOCC1 (stereo unspecified)	nt	11	69*	5	nt	3	65*
CCN(CC)S(=O)(=O)c1ccc(/C=C/C(=O)OCC(=O)Nc2cccnc2Cl)cc1	nt	6	67*	0	-4	8	55*
O=C(COC(=O)CC1CC2CCC1C2)Nc1ccccc1[N+](=O)[O-] (stereo unspecified)	nt	18	66*	10	nt	14	59*
Cc1ccc2oc(=O)n(Cc3ccc(F)cc3)c2c1	2	5	9	6	1	8	nt
Cc1cc(NC(=O)COC(=O)CC2CCCC2)c([N+](=O)[O-])cc1C	2	22	56*	4	3	5	21
COc1cccc(/C=N/Nc2ccc([N+](=O)[O-])cc2)c1O	0	6	0	-4	6	8	nt
C=CCn1c(O)c(N=NC(=O)c2ccccc2NS(=O)(=O)c2cccs2)c2ccccc21	6	2	37*	9	-3	5	27
CC(=O)c1ccc(NC(=O)COC(=O)CC2CC3CCC2C3)cc1 (stereo unspecified)	nt	22	34*	9	nt	12	14
CCn1c(C)nc2cc(C(=O)OC(C(F)(F)C(F)F)C(F)(F)C(F)F)ccc21	0	24	90*	14	0	7	79*
CC(C)(C)c1ccc(OCc2ccc(C(=O)NN)o2)cc1	-6	2	-2	4	-1	8	nt
COc1ccc(C(=O)Nc2cc(Cl)ccc2OC(=O)c2ccc(OC)cc2)cc1	-4	2	45*	0	-1	3	35*
CC(=O)Nc1ccc(C(=O)OCC(=O)Nc2ccccc2F)cc1	2	-2	69*	2	-4	1	70*
CCOC(=O)c1c(C)n(-c2ccc(C)cc2)c2c(C(C(C)=O)C(=O)O)c(Br)c(O)c(O)c12 (stereo unspecified)	15	18	81*	-3	-1	-5	75*
COc1cccc(NC(=O)COC(=O)c2ccccc2C(=O)N2CCN(c3ccccc3)CC2)c1	3	7	54*	2	4	-7	54*
SMILES	Fam108B inh	pPAFAH inh	PAFAH2 inh	PAFAH1B2 inh	PME-1 inh	PAFAH1B3 inh	PAFAH2 confirm
O=C(COC(=O)c1cccnc1Cl)NC1CCCCCC1	nt	8	73*	5	nt	7	66*
O=C(COC(=O)CC1CC2CCC1C2)NCc1ccc(F)cc1 (stereo unspecified)	nt	22	50*	15	nt	16	39*
O=C(COC(=O)C1CCCC1)Nc1cccc(Cl)c1Cl	nt	8	32*	5	nt	11	7
Cc1cc(Nc2cccc(Br)c2)c2ccccc2n1	1	2	50*	-3	1	4	8
O=[N+]([O-])c1cccc(C(=Nc2ccccc2)NO)c1	-1	5	-5	4	-6	-3	nt
Cc1c(OCC(=O)C(C)(C)C)ccc2c(-c3ccccc3)cc(=O)oc12	4	11	2	2	0	-1	nt
Cc1cc(C)c(OCC(=O)N(Cc2ccc(N(C)C)cc2)C2CCS(=O)(=O)C2)c(C)c1 (stereo unspecified)	1	0	8	3	1	8	nt
COc1cc(/C(C)=C/c2ccccc2)c2c(c1)oc1ccccc12	0	-2	nt	nt	-5	nt	nt
CC(C)CNC(=O)COC(=O)c1ccc(F)cc1Cl	0	13	35*	4	7	-3	19
COc1ccc(/C=C/C(=O)OCC(=O)NC2CCCCCCC2)cc1	nt	18	86*	6	nt	10	83*
O=c1cc(-c2ccccc2)nc2nc(-c3ccco3)[nH]n12	2	6	42*	11	1	7	7
CCOC(=O)c1c(-c2ccco2)csc1NC(=O)COC(=O)c1cnccn1	-5	16	8	-1	-15	-1	nt
COC(=O)C1=C(C)N(C)C(=S)NC1c1ccc(OC)cc1OC (stereo unspecified)	2	1	0	6	-1	-1	nt
COc1cccc(CNc2ccc(N3CCCCC3)cc2)c1OC	-6	1	5	-1	-6	5	nt
COc1ccc(NC(=O)COC(=O)/C=C/c2ccc(OC)c(S(=O)(=O)N3CCOCC3)c2)cc1	6	2	62*	-1	1	3	58*
Cn1c(=O)oc2cc(S(=O)(=O)N3CCC(N4CCCCC4)CC3)ccc21	-1	3	-4	3	2	10	nt
NS(=O)(=O)c1cccc(NC(=O)c2ccccc2NS(=O)(=O)c2ccc(F)cc2)c1	0	9	42*	5	2	-1	47*
CC1CCCC(C)N1C(=O)COC(=O)c1ccco1 (stereo unspecified)	nt	-3	31*	6	nt	11	4
Cc1cccc(C)c1N(CC(=O)N1CCCC1)S(C)(=O)=O	-4	5	6	7	-7	6	nt
O=C(O)CC1SC(N/N=C/c2ccc(Br)cc2)NC1=O (stereo unspecified)	1	0	5	-2	2	-3	nt
O=C(COC(=O)C1CC2CCCC(C1)C2=O)Nc1cccc(F)c1 (stereo unspecified)	nt	-4	68*	7	8	4	69*
